Measurements from ChEMBL document CHEMBL5724796, “Tm Shift (DSF) assay results for EUbOPEN Chemogenomics Library” (2024).
Non-standard residues stand in square brackets, D forms with d. Residues, ends and D or L forms follow the SMILES beside them. *: point of attachment. Benzoyl(4-tBu) = CC(C)(C)c1ccc(C(=O)*)cc1; Lys(Et2) = CCN(CC)CCCC[C@H](N)C(=O)O

What follows are molecules tested against Tyrosine-protein kinase ABL1 (Homo sapiens) (UniProt P00519). Conditions: Compound concentration 20.0 uM.
Tyrosine-protein kinase ABL1 (Homo sapiens), sequence (P00519 whole entry): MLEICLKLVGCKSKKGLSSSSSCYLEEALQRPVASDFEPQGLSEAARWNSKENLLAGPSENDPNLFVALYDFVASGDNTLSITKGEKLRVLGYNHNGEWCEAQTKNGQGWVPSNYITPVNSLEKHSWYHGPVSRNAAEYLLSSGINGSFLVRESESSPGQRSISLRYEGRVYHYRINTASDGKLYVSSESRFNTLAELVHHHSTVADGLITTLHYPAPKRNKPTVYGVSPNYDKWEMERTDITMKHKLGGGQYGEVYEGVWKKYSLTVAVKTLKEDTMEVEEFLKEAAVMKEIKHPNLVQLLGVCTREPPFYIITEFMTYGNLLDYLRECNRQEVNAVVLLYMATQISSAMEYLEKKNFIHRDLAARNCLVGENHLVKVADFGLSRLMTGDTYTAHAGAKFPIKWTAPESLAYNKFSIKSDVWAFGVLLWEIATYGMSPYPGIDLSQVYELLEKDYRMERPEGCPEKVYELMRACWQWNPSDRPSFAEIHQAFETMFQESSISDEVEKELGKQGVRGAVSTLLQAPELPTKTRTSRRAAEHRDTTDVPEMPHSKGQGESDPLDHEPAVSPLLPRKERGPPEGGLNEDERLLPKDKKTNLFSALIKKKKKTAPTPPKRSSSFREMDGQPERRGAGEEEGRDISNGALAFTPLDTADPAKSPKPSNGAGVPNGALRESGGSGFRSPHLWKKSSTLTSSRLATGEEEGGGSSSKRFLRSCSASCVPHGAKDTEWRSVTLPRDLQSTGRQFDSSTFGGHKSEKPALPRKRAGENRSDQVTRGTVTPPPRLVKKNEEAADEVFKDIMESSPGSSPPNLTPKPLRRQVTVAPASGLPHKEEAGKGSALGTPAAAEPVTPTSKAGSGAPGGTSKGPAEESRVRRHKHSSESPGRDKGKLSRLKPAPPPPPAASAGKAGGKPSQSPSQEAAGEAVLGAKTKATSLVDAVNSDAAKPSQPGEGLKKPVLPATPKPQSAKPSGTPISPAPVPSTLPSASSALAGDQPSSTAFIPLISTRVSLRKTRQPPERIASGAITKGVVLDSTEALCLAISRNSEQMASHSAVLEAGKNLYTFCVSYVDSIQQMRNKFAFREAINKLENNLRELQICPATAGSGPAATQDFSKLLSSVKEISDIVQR

| SMILES | ΔTm |
| --- | --- |
| O=C(CCCCCCNC(=O)c1cnc(N(c2ccccc2)c2ccccc2Cl)nc1)NO | 0.43 °C |
| O=C1Nc2ccccc2C2(CCN(CC(Cc3ccccc3)Nc3nc4ccc(F)cc4s3)CC2)N1 (stereo not drawn) | 0.77 °C |
| C[C@@H]1CN(Cc2ncccn2)C[C@H]1c1nc2c(cnn2C2CCOCC2)c(=O)[nH]1 | 0.63 °C |
| CNCCCN1c2ccccc2CCc2ccccc21 | 0.08 °C |
| O=C(NCc1ccc(Cl)cc1)C1CCN(S(=O)(=O)c2cc(Cl)cc(Cl)c2)CC1 | 0.35 °C |
| COCCOCCn1nc2c(c1C)-c1c(Cl)ccc3c1c(C)c(C(=O)O)n3CCCOc1cc(cc3c(F)c(Cl)ccc13)CCc1cc(nn1C)CSC2 | -1.69 °C |
| O=c1[nH][nH]c(=O)c2cc(OCc3ccccc3F)ccc12 | 3.37 °C |
| CCN(CC)CCCC[C@H](NC(=O)[C@H](CC(C)C)NC(=O)[C@H](C)NC(=O)[C@H](Cc1ccccc1)NC(=O)c1ccc(C(C)(C)C)cc1)C(=O)N[C@@H](CO)C(=O)OC ({Benzoyl(4-tBu)}-FAL[Lys(Et2)]S-OMe) | 0.51 °C |
| Cc1cc(-c2ccccc2)cc(C(=O)NNS(=O)(=O)c2ccccc2)c1F | 0.58 °C |
| COc1ccc([C@@H]2CNC(=O)C2)cc1OC1CCCC1 | 0.51 °C |
| CC(C)[C@@H]1NC(=O)[C@H](Cc2ccc(O)cc2)NC(=O)[C@@H](CC(=O)O)NC(=O)S[C@@H](C(=O)O)NC(=O)[C@H]([C@H](C)O)NC(=O)[C@H](Cc2ccc(O)cc2)NC(=O)[C@H](Cc2c[nH]c3ccccc23)NC(=O)[C@H](CCCNC(=N)N)NC(=O)[C@H](Cc2c[nH]c3ccccc23)NC(=O)[C@H](C)NC(=O)[C@H](CO)NC(=O)[C@H](CCCNC(=N)N)NC(=O)[C@H]([C@H](C)O)NC(=O)[C@H](CC(N)=O)NC(=O)[C@H](Cc2ccc(O)cc2)NC1=O | 0.39 °C |
| COc1cc(Nc2ncc(F)c(Nc3ccc4c(n3)N(COP(=O)(O)O)C(=O)C(C)(C)O4)n2)cc(OC)c1OC | 2.78 °C |
| COC(=O)[C@H]1[C@H]2C[C@@H]3c4[nH]c5cc(OC)ccc5c4CCN3C[C@H]2C[C@@H](OC(=O)c2cc(OC)c(OC)c(OC)c2)[C@@H]1OC | 0.21 °C |
| O=C(CCCCCCNC(=O)c1cnc(N(c2ccccc2)c2ccccc2)nc1)NO | 0.66 °C |
| CCC[C@@H]1CNCc2c1[nH]c(=O)c(C#N)c2N1CCC2(CC1)CC2 | 0.32 °C |
| Cc1ccc(F)c2cc(C(=O)N[C@@H]3CCC[C@H](N4CC[C@H](N(C)S(C)(=O)=O)C4)C3)[nH]c12 | 0.55 °C |
| NC(=O)c1cc(F)cc2c1C(=O)N(C1CCN(C3CCC(F)(F)CC3)CC1)C2 | 0 °C |
| CCCC[C@]1(CC)CS(=O)(=O)c2cc(CNC(CC(=O)O)CC(=O)O)c(OC)cc2[C@@H](c2ccccc2)N1 | 0.44 °C |
| C[C@@H](Oc1ccc(S(C)(=O)=O)cc1C(=O)N1C[C@@H]2C[C@]2(c2cc(C(F)(F)F)on2)C1)C(F)(F)F | 0.62 °C |

| SMILES | ΔTm |
| --- | --- |
| CCN(CC)C(=O)/C(C#N)=C/c1cc(O)c(O)c([N+](=O)[O-])c1 | 0.3 °C |
| Cc1cc(C)c(CNC(=O)c2cc(Cl)c3c(c2C)O[C@@](C)([C@H]2CC[C@H](N(C)C)CC2)O3)c(=O)[nH]1 | 0.37 °C |
| O=C(CCCCCCC(=O)Nc1ccc([C@H]2O[C@@H](CSc3nc(-c4ccccc4)c(-c4ccccc4)o3)C[C@@H](c3ccc(CO)cc3)O2)cc1)NO | -3.66 °C |
| COc1ccc(CC[C@H]2CCC[C@@H](CCc3ccc(OC)cc3)N2C[C@@H](O)CO)cc1 | 0.7 °C |
| C=C(C)[C@@H](CC=C(C)C)C[C@@]12C[C@@H](CC=C(C)C)C(C)(C)[C@@](CC=C(C)C)(C(=O)C(C(=O)c3ccc(O)c(O)c3)=C1O)C2=O | 0.52 °C |
| CNC(=O)c1cc(Nc2ccnc(Nc3ccc(CCNC(=O)OC(C)(C)C)cc3)n2)n[nH]1 | 0.52 °C |
| O=C(c1cc(Cc2n[nH]c(=O)c3ccccc23)ccc1F)N1CC(CNC2CC2)C1 | 0.54 °C |
| CCCCOc1c(OC)cc(C(=O)NCC2(N(C)C)CCOCC2)cc1OC | 0.07 °C |
| Cn1c(=O)cc(N2CCC[C@@H](N)C2)n(Cc2cc(F)ccc2C#N)c1=O | 0.09 °C |
| CCOCC1(COCC)CCC(c2n[nH]cc2CN(C)CCNC)CC1 | 0.58 °C |
| CCCNC(=O)[C@H]1O[C@@H]1C(=O)N[C@H](C(=O)N1CCC[C@H]1C(=O)O)[C@@H](C)CC | 0.43 °C |
| CCS(=O)(=O)N1CC(CC#N)(n2cc(-c3ncnc4[nH]ccc34)cn2)C1 | 2.37 °C |
| C[C@H]1CO[C@@H]2Cn3cc(C(=O)NCc4ccc(F)cc4F)c(=O)c(O)c3C(=O)N12 | 0.13 °C |
| CN(C)CCCNC(=O)c1ccc(-c2cc(O)c3ncccc3c2)cc1 | 1.29 °C |
| COC[C@H](NC(=O)c1ccn(S(C)(=O)=O)c1)C(=O)Nc1nc(-c2cccc(-c3ccn(C)n3)c2)cs1 | 0.67 °C |
| Cc1c(Nc2ccc(S(=O)(=O)N3CCN(C)CC3)cc2F)nc2ccc(-c3cnn(C4CC4)c3)cn2c1=O | 0.73 °C |
| COc1cc(C(=O)NCC2(N(C)C)CCCC2)cc(OC)c1OCc1ccccc1 | 0.81 °C |
| COc1ccc(-c2ccc(-c3cn(C(=O)N4CCCCC4c4ccccc4)nn3)cc2)cc1 (stereo not drawn) | 0.38 °C |
| OC[C@H]1O[C@@H](c2ccc(Cl)c(Cc3ccc(O[C@H]4CCOC4)cc3)c2)[C@H](O)[C@@H](O)[C@@H]1O | 0.58 °C |
